The list is not random: actives were taken first. Their share in the collection is about 3%.
Wnt act = activators of Wnt/beta-catenin signaling; activation, % at 9.35 µM; actives 1.2% (n = 300,000); AID 743398; Wnt/beta-catenin reporter cell assay, activator, plate reader; in the data active = activation above about 30%, passing the limit was not always enough; inconclusive = no clear call, values can overlap the other calls;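 also: 0% = neutral control wells and 100% = positive control wells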
esBAF inh = SWI/SNF esBAF complex inhibition; mouse ES cells, Bmi1-luciferase knock-in reporter, 24 h; 100% = twice the neutral-well signal; reporter increase, % at 12.5 µM; actives 2% (n = 350,000); AID 602393; in the data active = activation above about 40%; inconclusive = no clear call, values can overlap the other calls;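 also: 0% = median of the plate's neutral control wells and 100% = double that signal; a rise in the Bmi1 reporter signal indicates esBAF inhibition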
Statin myotox sup = suppression of simvastatin myotoxicity. actives 0.78% (n = 330,000). AID 602340. rescue of ATP level, % at 7.49 µM. C2C12 myotubes + simvastatin, ATP luminescence, 48 h; scaled: DMSO 0, geranylgeraniol control 100;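 active = mean ATP rescue above about 67%, or every replicate alone reaching that limit, limit read from the data, passing the limit was not always enough; inconclusive = no clear call, values can overlap the other calls; inactive = mean under the limit and some replicate under it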;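 also: myotubes were challenged with 10 µM simvastatin during compound exposure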
MITF TRPM1 HTS = MITF TRPM1 promoter activation in melanoma cells; activation, % at 12.5 µM; actives 0.75% (n = 300,000); SK-MEL-5 TRPM1-promoter luciferase, 24 h; % of positive control, neutral wells = 0; AID 588334;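 active = mean activation of at least 80% with every replicate also reaching 80%; inconclusive = mean reaches 80% but some replicate falls short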;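 also: 0% = neutral control wells and 100% = parthenolide positive control wells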
An asterisk follows results filed as active; ? = inconclusive; nt = no result shown.

SMILES | Wnt act | esBAF inh | Statin myotox sup | MITF TRPM1 HTS
O=C(CCCOc1ccccc1)N1CCCCC1 | nt | -73 | 94* | -1
O=C(NCC[C@@H]1CC[C@H](NS(=O)(=O)c2cccc(Cl)c2)[C@H](CO)O1)c1cnccn1 | nt | -2 | -2 | nt
Clc1ccc(-c2nc3n(n2)Cc2ccccc2-3)cc1 | 53* | 8 | -22 | nt
Cc1ccc2c(c1)sc1nc(=O)n(-c3ccc(Cl)cc3)c(=O)n12 | nt | 23 | -8 | nt
C[C@H]1CN([C@@H](C)CO)C(=O)c2cc(-c3cccc(F)c3)cnc2O[C@@H]1CN(C)Cc1cccc(F)c1 | nt | -5 | 5 | nt
Cc1ccc(NC(=O)N2C(=O)C3(OCCO3)c3ccccc32)cc1 | nt | 58* | -26 | 71
CCOC(=O)Cc1csc(NC(=O)c2ccc3ncsc3c2)n1 | 22 | 52* | 0 | 2
Cc1ccc(S(=O)(=O)N(C)C[C@H]2Oc3c(NS(=O)(=O)c4cn(C)cn4)cccc3C(=O)N([C@@H](C)CO)C[C@@H]2C)cc1 | nt | -5 | -7 | nt
COc1ccc(CN(C)C[C@H]2OCCCC[C@@H](C)Oc3ccc(NC(=O)Nc4c(C)noc4C)cc3C(=O)N([C@@H](C)CO)C[C@H]2C)cc1 | nt | -7 | nt | nt
N#C/C(=C\c1ccc(-c2ccc(C(=O)O)cc2)o1)C(=O)Nc1ccc(F)cc1 | 0 | 2 | -2 | -4
Nc1c(-c2ccc(Cl)cc2)nnn1-c1ccccc1 | 67* | 79* | -2 | nt
CCC(=O)N1CCCCN2[C@H](CO)[C@H](c3ccc(C#Cc4ccccc4F)cc3)[C@@H]2C1 | nt | 4 | -22 | nt
Cc1ccc(NC(=O)CCC(=O)NNC(=O)C(C)(C)C)c(C)c1 | 40* | nt | nt | 6
CCc1cc(C(=O)c2ccccc2OC)c(N)s1 | nt | -6 | 6 | 1
Cc1ccc(C)c(Cn2nnc(C(=O)Nc3ccc4c(c3)OCCO4)c2N)c1 | 23 | 64* | 10 | 85*
CS(=O)(=O)N1[C@H](CO)[C@@H](c2ccccc2)[C@@H]1C#N | nt | 1 | -1 | nt
COc1ccc(CN2CCN(CCCc3ccccc3)CC2)c(OC)c1 | 0 | nt | nt | nt
COc1ccc(S(=O)(=O)Nc2ccc3c(c2)CC(=O)N([C@@H](C)CO)C[C@H](C)[C@@H](CN(C)S(=O)(=O)c2ccccc2)O3)cc1 | nt | 1 | 14 | nt
O=C(CN1C(=O)/C(=C\c2ccco2)SC1=S)Nc1ccc(O)cc1C(=O)O | -1 | -15 | 96* | -7
O=c1c2ccccc2ncn1CCOc1ccccc1[N+](=O)[O-] | 4 | 67* | 4 | 54
COc1cc(NC(=O)CC(C)C)ccc1NC(=O)c1ccco1 | -1 | 23 | 17 | 70
Cc1noc(C)c1S(=O)(=O)Nc1ccc2c(c1)C(=O)N([C@H](C)CO)C[C@@H](C)[C@H](CN(C)C(=O)CCCN(C)C)OCCCC[C@@H](C)O2 | nt | -4 | nt | nt
c1ccc(-c2cc(N3CCCCCC3)n[nH]2)cc1 | nt | 58* | 93* | 2
CCC(=O)N1C[C@H](C)[C@@H](OC)CN(C)C(=O)c2cc(NC(=O)c3ccc(F)cc3)ccc2OC[C@@H]1C | nt | 7 | 7 | nt
COC(=O)c1ccc(NC(=O)COC(=O)C2CCC2)cc1 | 0 | 1 | -1 | 7
SMILES | Wnt act | esBAF inh | Statin myotox sup | MITF TRPM1 HTS
CN1c2ccc(-c3ccccc3)cc2[C@@H]2[C@@H](CCN2C(=O)CN2CCOCC2)[C@@H]1CO | nt | 5 | -5 | nt
Cc1noc(C)c1NC(=O)N(C)C[C@@H]1Oc2cc(C#CCC3CCCC3)ccc2S(=O)(=O)N([C@@H](C)CO)C[C@@H]1C | nt | 11 | 38 | nt
C[C@H]1CN([C@@H](C)CO)S(=O)(=O)c2ccc(-c3cccc(F)c3)cc2O[C@H]1CN(C)S(=O)(=O)c1ccc(F)cc1 | nt | 3 | -5 | nt
Cc1ccc(COn2c(-c3ccc(Cl)cc3)nc3ccc([N+](=O)[O-])cc32)cc1 | 42* | 54* | -38 | 102*
Fc1cccc(/C=N/Nc2nc3ccccc3[nH]2)c1 | 12 | nt | nt | nt
Cc1cc(=O)oc2c(CN3CCCC3)c(O)c(Cl)cc12 | 1 | -3 | 6 | 1
CCCOc1ccc(-c2csc3nc[nH]c(=O)c23)cc1 | 38* | ? | 11 | 48
C(=N\Nc1nc2ccccc2[nH]1)/c1c[nH]c2ccccc12 | nt | nt | nt | 123*
CC1CCCCN1C(=O)c1ccc(C(=O)N2CCCCC2C)cc1 (stereo unspecified) | nt | -7 | -1 | 0
Cc1ccc(-c2n[nH]c(Cc3ccccc3)n2)cc1 | 0 | 54* | -9 | ?
Cc1ccc2cc3cc(C(=O)NCCC(C)C)oc3nc2c1 | nt | nt | nt | 32
CCOC(=O)c1c(Nc2ccc(OC)cc2)n[nH]c1C | 34* | nt | nt | nt
Cc1cc2c(c(=O)n1Cc1cccnc1)C(c1ccc(F)cc1)C(C#N)=C(N)O2 (stereo unspecified) | -2 | 11 | 110* | -7
C[C@H]1CN([C@@H](C)CO)C(=O)Cc2cc(N(C)C)ccc2O[C@H]1CN(C)C(=O)Nc1ccccc1 | nt | -2 | 17 | nt
C[C@@H]1CN([C@@H](C)CO)C(=O)c2cc(NC(=O)Cc3ccccc3)ccc2O[C@@H](C)CCCCO[C@@H]1CN(C)CC1CCCCC1 | nt | -4 | nt | nt
Cc1c(NC(=O)c2cc(-c3ccc(Cl)c(Cl)c3)on2)c(=O)n(-c2ccccc2)n1C | -4 | 4 | 0 | 5
CC1CC(C)CN(CCCNC(=O)c2ccc3c(c2)NC(=O)C(N2CCCCC2)S3)C1 (stereo unspecified) | nt | 19 | 107* | 2
O=C(/C=C/c1ccccc1)C1=C(O)C(=O)N(CCO)C1c1ccc2c(c1)OCO2 (stereo unspecified) | 0 | -5 | 115* | -5
c1ccc(OCCSc2nc3ccccc3o2)cc1 | nt | 87* | 1 | 50
COc1ccc(NC(=S)NC(=O)c2ccc3c(c2)OCCO3)cc1 | -4 | 54* | -44 | 70
CCc1ccc(N(C(=O)c2ccco2)C(C(=O)NC2CCCC2)c2ccncc2)cc1 (stereo unspecified) | 8 | 42* | -20 | 17
CC(C)CN1CCC(=O)N([C@H](CSc2ccc(Br)cc2)Cc2ccccc2)CC1 | -3 | nt | nt | 12
CCCC(=O)c1ccc(N2CCCCCC2)c(F)c1 | 3 | 52* | -8 | nt
COC(=O)C[C@H]1CC[C@H](NS(=O)(=O)c2ccc(OC)cc2)[C@H](CO)O1 | nt | -2 | -4 | nt
CC(=O)c1ccc(N2CCN(C(=O)Cn3cnc(S(=O)(=O)N4CCCCC4)c3)CC2)cc1 | -2 | 14 | 98* | 5
SMILES | Wnt act | esBAF inh | Statin myotox sup | MITF TRPM1 HTS
COc1ccccc1-c1nc(-c2ccc(Br)cc2)no1 | nt | 54* | 6 | 76
O=C(Cc1ccc(Br)cc1)N1CCN(c2ccccc2O)CC1 | 11 | 50* | 30 | 61
C[C@@H]1CN([C@@H](C)CO)C(=O)Cc2cc(NC(=O)C3CCCCC3)ccc2O[C@H]1CN(C)Cc1ccc2c(c1)OCO2 | nt | 0 | 6 | nt
O=c1/c(=C/c2ccco2)sc2n1CN(c1ccccc1)CN=2 | nt | -8 | 0 | 32
Cc1ccc(OCCOCCn2cnc3ccccc3c2=O)c([N+](=O)[O-])c1 | -1 | nt | nt | -8
c1ccc(-c2cc3ccccc3cn2)cc1 | 48* | 62* | 9 | 63
COc1ccc(NC(=O)Nc2ccc3c(c2)CC(=O)N([C@@H](C)CO)C[C@H](C)[C@@H](CN(C)C(=O)Nc2ccc(OC)cc2)O3)cc1 | nt | 2 | -26 | nt
CC=Cc1ccc2n(c1=O)C[C@H]1[C@H](CO)[C@@H](C(=O)NCCc3ccncc3)[C@@H]2N1Cc1ccncc1 (mixture of isomers) | nt | -5 | 2 | nt
O=C(NCCSCc1ccco1)Nc1ccc(Cl)cc1 | 2 | 63* | 6 | nt
CCCc1ccc(OCc2ccc(C(=O)N3CCSCC3)o2)cc1 | 12 | 47* | -12 | 39
Cc1ccc(CNc2ccc3c(c2)ncn3C(C)C)cc1 | 0 | 68* | -14 | 89*
O=C(COc1ccccc1)Nc1ccc(S(=O)(=O)N2CCCC2)cc1 | -5 | 6 | 116* | 19
C/C(=N\Nc1cccc(C(=O)O)c1)c1ccc(Cl)s1 | 16 | 73* | 2 | 68
O=C(c1ccccc1F)N1C[C@@H]2[C@H](c3ccccc31)[C@@H](CO)N2C(=O)c1ccncc1 | nt | 0 | -3 | nt

High-throughput results: PubChem, Broad Institute
